Compound activity deposited in PubChem BioAssay by National Center for Advancing Translational Sciences (NCATS).
PLK1 PBD inh: qHTS for Inhibitors of PLK1-PDB (polo-like kinase 1 - polo-box domain): Primary Screen | AID 720504, 2013 | hit rate 2.8% among 360,000 | Plk1 PBD binding of FITC phosphopeptide, fluorescence polarization | Serine/threonine-protein kinase PLK1 (Homo sapiens), P53350 | Potency, µM, inactives show max response, negative = inhibition, usual class: inhibitors; also: series mostly up to about 57 µM; nearly all actives have a fitted effect of over 65% in size
Sfp PPTase inh: qHTS Assay for Inhibitors of Bacillus subtilis Sfp phosphopantetheinyl transferase (PPTase); Biochemical Sfp PPTase activity, qHTS; 4'-phosphopantetheinyl transferase ffp (Bacillus subtilis), Q9F4F7; hit rate 3.5% among 310,000; Potency, µM, inactives show largest response in the series, negative = inhibition, most hits filed as inhibitors; AID 1490, 2009;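 also: the enzyme is Sfp with the accession as filed and its product quenches rhodamine fluorescence; 0% = enzyme reaction without inhibitor and -100% = no enzyme wells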
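Step 1, compound plus 15 nM Sfp-PPTase, 15 min, room temperature. Step 2, add rhodamine-CoA (5 uM) and BHQ-2-YbbR (12.5 uM). Step 3, read 525/598 nm fluorescence at 0 and 30 min.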
VDR inh: Inhibitors of the vitamin D receptor (VDR): qHTS | Potency, µM, inactives show max response, negative = inhibition, usual class: inhibitors | VDR-SRC2-3 peptide fluorescence polarization, 2 h | AID 504847, 2011 | hit rate 0.93% among 400,000 | Vitamin D3 receptor (Homo sapiens), P11473
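FP read-out; VDR + SRC2-3 coactivator peptide; 23 nl compound by pintool; 2 h RT incubation; reagents held at 4 deg C, protected from light.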
ALOX12 inh: Primary qHTS assay for inhibitors of human arachidonate 12S-lipoxygenase (ALOX12): Round 2 | purified 12hLO, xylenol orange hydroperoxide absorbance | Potency, µM (highest dose often 108 µM), without a hit: at the highest dose activity change, negative = inhibition, hits mostly inhibitors | hit rate 1.1% among 580,000
Target sequence (P18054 whole entry, looked up): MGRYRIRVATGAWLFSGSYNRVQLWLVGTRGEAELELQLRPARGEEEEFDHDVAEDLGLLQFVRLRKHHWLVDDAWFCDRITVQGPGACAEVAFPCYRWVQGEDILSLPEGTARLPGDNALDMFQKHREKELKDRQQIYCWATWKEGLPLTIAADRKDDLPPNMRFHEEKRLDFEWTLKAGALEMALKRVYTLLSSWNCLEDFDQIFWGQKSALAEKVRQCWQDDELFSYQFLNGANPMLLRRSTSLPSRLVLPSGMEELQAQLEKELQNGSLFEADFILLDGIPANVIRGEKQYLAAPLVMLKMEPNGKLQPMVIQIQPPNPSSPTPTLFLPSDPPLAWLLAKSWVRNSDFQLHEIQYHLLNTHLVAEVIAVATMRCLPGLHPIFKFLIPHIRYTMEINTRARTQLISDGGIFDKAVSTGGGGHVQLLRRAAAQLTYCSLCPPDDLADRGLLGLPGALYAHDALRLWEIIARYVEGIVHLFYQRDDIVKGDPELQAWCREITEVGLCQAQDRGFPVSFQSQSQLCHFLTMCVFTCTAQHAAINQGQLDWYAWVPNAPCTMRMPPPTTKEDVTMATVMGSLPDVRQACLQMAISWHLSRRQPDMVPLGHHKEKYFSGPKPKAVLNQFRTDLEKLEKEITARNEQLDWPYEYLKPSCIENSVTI
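Purified human 12hLO (150 nM final) in 25 mM Hepes, 0.01% Triton X-100, pH 7.0 was preincubated 15 min at room temperature with compound. Then 40 uM arachidonic acid was added, 30 min. Hydroperoxide was read by Fe-XO absorbance ratio 573/405 nm.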
Active calls of the source: *; ? = inconclusive; . = not tested or not shown; [ ] = dose if it differs, or a comment. Rows were chosen to be rich in hits. Some 4.2% of all compounds tested hit in one or more screens of this group. Calls follow the shape of the dose curve; as a rule, active = well fitted curve in the direction sought with a large enough effect; inconclusive = small, poorly fitted or top-dose-only effect, or another doubt; inactive = no such curve, though single readings can be large; an effect the other way counts as inactive or inconclusive. Unless noted, % is scaled to controls: 0 for no effect and ±100 for the full control effect; potency is read from the fitted curve at half-maximal effect.

SMILES	PLK1 PBD inh	Sfp PPTase inh	VDR inh	ALOX12 inh
Cc1cnc(C(=O)OCC(=O)Nc2cc(-c3ccccc3)nn2-c2ccccc2)cn1	3%	.	5%	?
Cc1ccc(OCC(=O)NCCNC(=O)COc2ccc(C)cc2)cc1	-2%	5%	-5%	-8%
COCCCN=C(c1ccco1)n1c(=S)nc(-c2ccco2)n(CCCOC)c1=S	19µM*	11µM*	?	?
Cc1noc(CN(C)C(=O)c2ccc3oc(Cc4ccc(Cl)cc4)nc3c2)n1	.	.	.	20%
O=C(OCC(=O)N1CCN(C(=O)c2ccco2)CC1)c1cc(-c2ccco2)nc2ccccc12	?	-103%	-27%	4.5µM*
Cc1sc2nc(CSCC(=O)Nc3ccc(N4CCOCC4)cc3)[nH]c(=O)c2c1C	30µM*	?	?	-3%
COC(=O)c1sc(=S)n(-c2cc(C)ccc2C)c1N	.	.	.	22%
Cc1[nH][nH]c(=O)c1C(c1ccc(-c2ccc(Cl)c(C(=O)O)c2)o1)c1c(C)[nH][nH]c1=O	?	-72%	40µM*	?
Cc1[nH]n(-c2ccccc2)c(=O)c1C(c1ccccc1[N+](=O)[O-])C(C#N)C#N (centres undefined)	30µM*	5%	89µM*	0%
Cc1ccc2c(c1)=C(c1sc(N(C)c3ccc(O)cc3)nc1O)C(=O)N=2	38µM*	2%	-11%	-2%
CNC(=O)COc1ccc(S(=O)(=O)N2CCCC2)cc1	5.3µM*	1%	50µM*	-12%
COc1cc(C(C)=O)ccc1OC(=O)C(C)N1C(=O)c2ccccc2C1=O (centres undefined)	-17%	2%	4%	-4%
COc1ccc(C(=O)Nc2oc3c(C)cccc3c(=O)c2-c2ccccc2)cc1	.	.	.	6%
Cc1sc(NC(=O)CCCC(=O)O)c(C(N)=O)c1-c1ccccc1	30µM*	2%	-10%	?
CN(N)c1ccc2c(C(F)(F)F)cc(C(F)(F)F)nc2n1	24µM*	?	-12%	32%
COc1cccc(NC(=O)c2cc(-c3ccc(C)o3)nc3ccccc23)c1	-19%	50µM*	?	303%
COCCC(=O)N1CCC(Oc2ccc(C(=O)N3CCCCCC3)cc2)CC1	11µM*	21%	?	11%
Cc1ccc(-n2nc(CO)c(C(=O)NCc3cccs3)n2)cc1C	.	.	-14%	-9%
CCOc1ccc(OCC(=O)OCC(=O)N2CCN(C(=O)c3ccco3)CC2)cc1	-19%	.	-26%	-10%
COc1cccc2c1C(=O)c1c(O)c3c(c(O)c1C2=O)C[C@](O)(C(=O)CO)C[C@@H]3O[C@H]1C[C@H](N)[C@@H](O)[C@H](C)O1	.	11%	5%	.
Brc1ccc(-c2nn3c(-c4ccco4)nnc3s2)o1	?	20µM*	-13%	?
Fc1ccccc1Cc1noc(CN2CCC(OCc3cccnc3)CC2)n1	-9%	35µM*	-1%	-1%
CC1=C(C(=O)OC(C)(C)C)C(c2ccccc2)N2C(CC(=O)N3CCCC3)=CSC2=N1 (centres undefined)	.	.	.	50%
O=C(CSc1nc2cc([N+](=O)[O-])ccc2o1)Nc1ccc(Cl)cc1	.	.	.	22µM*
CN(C)N1C(N)=C(C#N)C(c2ccsc2)C2=C1CC(C)(C)CC2=O (centres undefined)	-13%	14%	-5%	-5%
SMILES	PLK1 PBD inh	Sfp PPTase inh	VDR inh	ALOX12 inh
Cn1cc(-c2cnc3[nH]cc(CC(=O)Nc4ccccc4Cl)c3c2)cn1	.	.	.	12%[176 µM]
CC(=O)c1cccc(NC(=O)c2cc(-c3ccc(Cl)s3)nc3ccccc23)c1	.	.	-1%	4%
CCOC(=O)c1sc2nc(C)nc(N3CCN(S(=O)(=O)c4ccccc4)CC3)c2c1C	24µM*	.	-8%	-22%
COc1ccc(-n2ccc(=O)c3c2CCCC3=O)cc1	0%	-5%	-8%	115%
CN(C)c1ccc(NC(=O)CCCc2ccccc2)cc1	-5%	22µM*	-15%	?
COc1cccc(/C=N/n2c(C3CCCCC3)n[nH]c2=S)c1	21µM*	-20%	9%	?
Cn1cccc1CC(=O)N/N=C/C=C/c1ccco1	-1%	14µM*	?	?
O=S(=O)(c1ccc2nc(Nc3ccc(F)cc3)ccc2c1)N1CCCC1	.	.	6%	-6%
CC1=C(C(=O)Nc2ccccc2)C(c2ccc(Cl)cc2)n2c(s/c(=C/c3cccc(OCC(=O)O)c3)c2=O)=N1 (centres undefined)	?	50µM*	?	45µM*
COc1ccc(CCN2CC(C(=O)NCCc3ccc(F)cc3)CCC2=O)cc1 (centres undefined)	-14%	13%	-9%	2%
S=C(NCC1CCCO1)Nc1ccc(Nc2ccccc2)cc1 (centres undefined)	?	18%	-3%	?
C#CCN1CCC(C(=O)NC(C)c2ccc(C(F)(F)F)cc2)CC1 (centres undefined)	.	.	.	1%
O=c1c(-c2cccs2)nc2ccccc2n1C(CCc1ccccc1)c1nc2ccccc2[nH]1 (centres undefined)	0%	.	.	?
COc1ccc(/C(N)=N/OC(=O)Cc2cccs2)cc1OC	2%	79µM*	0%	-17%
Cc1nn(CC(=O)N2CCC(C)CC2)c(C)c1S(=O)(=O)NC(C)(C)C	.	.	.	6%
Cc1ccc(-n2nc(-c3ccco3)cc2C(=O)O)c(C)c1	-27%	10µM*	-26%	?
CCCCCCC(=O)N(O)C1CC(=O)N(c2ccc(C)cc2)C1=O (centres undefined)	27µM*	20µM*	32µM*	-21%
COc1ccc(OC)c(-n2c(Cn3c(-c4ccccn4)nc4ccccc43)n[nH]c2=S)c1	-23%	25µM*	-22%	?
CCC(=O)NS(=O)(=O)c1cccnc1Nc1ccccc1Cl	-2%	11%	-13%	-2%
Cc1ccc(OCC(=O)Nc2ccc(N3CCCC3)cc2)cc1C	-7%	32µM*	-12%	?
CCOC(=O)C(C)Sc1nc(N2CCOCC2)c2c(c1C#N)CC(C)(C)OC2 (centres undefined)	-6%	.	7%	0%
Cc1cccc(/C=N/NC(=O)Cn2nccc2C)n1	-3%	50µM*	11%	2%
C/C(CC(=O)Nc1ccc(Cl)c(Cl)c1)=N\NC(N)=S	-21%	?	-8%	1µM*
S=c1[nH]c2ccccc2n1Cc1ccccc1	8.4µM*	14µM*	?	?
CC(C)(C)c1nc(S(=O)(=O)c2ccc(Cl)cc2)c(N2CCOCC2)o1	-14%	-4%	-28%	?
CN1CCN(CC#CCn2c3ccccc3c3ccccc32)CC1	0%	4%	3%	-24%
COc1ccc(C(CNC(=O)c2cccc(NS(=O)(=O)c3ccccc3)c2)N(C)C)cc1 (centres undefined)	-5%	13%	1%	386%
CC(=O)OCC1OC(n2cc(F)c(=O)[nH]c2=O)C(OC(C)=O)C1OC(C)=O (centres undefined)	-8%	.	-6%	130%
CCCC(C)C(=O)Nc1cc(S(=O)(=O)N2CCCCC2)ccc1N1CCOCC1 (centres undefined)	-17%	.	7%	-6%
S=c1[nH]nc(-c2ccc(Cl)cc2)n1-c1ccc(Cl)cc1	?	23%	-13%	10µM*
